# PubChem BioAssay AID488969 (Vanderbilt High Throughput Screening Facility, 2010)
# The full ranking holds about 110,000 compounds; the median of “z-score” is about -0.1, and the highest 2% start at about 2. This excerpt belongs to a sample that is enriched for the highest values. Activity calls are given as the source filed them.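 How the source made its calls: active means z-score in the third read window above 3 or below -3; inactive means the rest.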
# Biological target: Metabotropic glutamate receptor 8 (Rattus norvegicus) (UniProt P70579)
# Sequence (P70579 whole entry, looked up): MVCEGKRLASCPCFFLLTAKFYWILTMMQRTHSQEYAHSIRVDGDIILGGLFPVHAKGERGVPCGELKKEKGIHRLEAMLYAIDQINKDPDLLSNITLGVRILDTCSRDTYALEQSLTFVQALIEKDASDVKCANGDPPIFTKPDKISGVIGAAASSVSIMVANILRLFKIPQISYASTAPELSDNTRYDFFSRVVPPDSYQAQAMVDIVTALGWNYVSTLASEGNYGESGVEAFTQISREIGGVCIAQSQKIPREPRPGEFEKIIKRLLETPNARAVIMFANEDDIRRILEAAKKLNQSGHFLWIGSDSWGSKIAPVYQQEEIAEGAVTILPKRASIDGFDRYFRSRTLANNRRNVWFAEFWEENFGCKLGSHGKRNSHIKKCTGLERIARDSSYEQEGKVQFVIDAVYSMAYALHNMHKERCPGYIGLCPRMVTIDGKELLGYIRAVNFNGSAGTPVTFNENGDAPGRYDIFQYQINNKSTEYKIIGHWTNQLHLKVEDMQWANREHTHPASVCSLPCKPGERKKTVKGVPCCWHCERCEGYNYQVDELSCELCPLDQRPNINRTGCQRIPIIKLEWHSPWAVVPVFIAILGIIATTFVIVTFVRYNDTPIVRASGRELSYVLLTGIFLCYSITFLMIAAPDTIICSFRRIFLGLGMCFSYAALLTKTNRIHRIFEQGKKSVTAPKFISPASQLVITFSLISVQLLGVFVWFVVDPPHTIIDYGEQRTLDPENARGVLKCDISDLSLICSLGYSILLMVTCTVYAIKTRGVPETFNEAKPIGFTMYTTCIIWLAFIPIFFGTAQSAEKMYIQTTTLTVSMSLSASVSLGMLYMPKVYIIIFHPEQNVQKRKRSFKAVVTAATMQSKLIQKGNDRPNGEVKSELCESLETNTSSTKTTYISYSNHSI
# Assay: rat mGluR8 modulators via GIRK flux, primary screen, cell-based, thallium flux, HTS (AID 488969)
# Details: HEK293 rat mGluR8, GIRK (G protein-gated inwardly rectifying potassium channel) thallium flux, FluoZin2; at 10 µM; stronger effect = higher value; submaximal glutamate (EC20) added with thallium
row,SMILES,z-score
1,O=C(Cc1ccccc1)N/N=C/c1cccn1-c1ccc([N+](=O)[O-])cc1,3.83 (active)
2,Cc1ccc(NC(=O)CCSCCC(=O)Nc2ccc(C)c(C)c2)cc1C,-0.0616
3,Cc1sc2nc(C3CC3)nc(SCC(=O)N3c4ccccc4CC3C)c2c1C (configuration not stated),-0.291
4,Cc1ccc(O)c(NC(=S)NC(=O)c2ccc(-c3ccc(Cl)cc3)o2)c1,0.233
5,CC(C)C(NS(=O)(=O)c1cccc2nsnc12)C(=O)NCc1ccc2c(c1)OCO2 (configuration not stated),-0.269
6,Cc1ccc(C(=O)NNC(=S)NC(=O)c2ccc(Cl)cc2)cc1,7.64 (active)
7,Cn1c(=O)c2c(nc(SCC(=O)NCc3ccco3)n2C)n(C)c1=O,0.332
8,CC1CCC(=C(C#N)C(=O)Nc2cccc(Cl)c2)CC1 (configuration not stated),-0.314
9,COc1ccc(-c2nc3c(c(=O)c4ccccc4n3C)c(=O)n2Cc2ccccc2)cc1,-0.433
10,O=C(Nc1nnc(-c2ccccn2)o1)c1cccc(Br)c1,0.334
11,CC(=O)c1cccc(NC(=S)NC2CC2)c1,-0.023
12,COC(=O)c1ccccc1NC(=S)NC(=O)c1ccccc1,13.1 (active)
13,CCOc1ccccc1NC(=O)c1cc(S(=O)(=O)N2CCC3(CC2)OCCO3)ccc1F,-0.432
14,Cc1sc2nc(CN3CCCCC3)nc(Cl)c2c1C,-0.502
15,CN(C)S(=O)(=O)c1ccc(S(=O)(=O)NC2CCOC(C)(C)C2)cc1 (configuration not stated),-1.16
16,O=C(Nc1cccc(O)c1)c1cc2nc(-c3ccccc3)cc(-c3ccccc3)n2n1,-0.00871
17,CC1CCN(C(=S)Nc2ccc(SC(F)F)cc2)CC1,0.000321
18,O=C(COC(=O)CCC1CCCC1)Nc1ccc(Cl)cc1F,-0.306
19,C/C=C/c1ccc(OCCCNC2CCCC2)c(OC)c1,1.24
20,O=C(OCc1nc2ccc(Cl)cc2n1CCO)c1ccc(O)cc1,-0.133
21,CNc1nc2ccccc2n1/N=C/c1cccc(OC)c1OC,-1.51

row,SMILES,z-score
1,CN(C)S(=O)(=O)c1ccc(C(=O)Nc2ccccc2OC(F)(F)C(F)F)cc1,-0.525
2,Cc1ccc(N2CC(C(=O)N/N=C/c3cccc([N+](=O)[O-])c3)CC2=O)cc1 (configuration not stated),-0.282
3,S=C(Nc1ccccc1)c1ccccn1,2.52
4,COc1ccccc1OCCCOc1c(C)cc(C)cc1Br,-0.185
5,COc1cc(CNCc2ccccn2)ccc1OCc1ccc(Cl)cc1,0.427
6,CCN(CC)S(=O)(=O)c1ccc(NC(=O)Cn2cnc3ccccc3c2=O)cc1,-0.403
7,Cc1cccc(NC(=O)c2cc3ccccc3o2)c1,-1.37
8,O=C(Nc1ccccc1F)c1ccc(-n2cncn2)nc1,-0.0684
9,CN(C)/C=C/C(=O)/C=C/c1cn(-c2ncc(C(F)(F)F)cc2Cl)c2ccccc12,5.57 (active)
10,CC(C)Cn1c(N)c(C(=O)CSc2nnnn2C)c(=O)n(C)c1=O,-0.302
11,O=C(CSc1nc(-c2ccc(F)cc2)cs1)N1CCOCC1,3.29 (active)
12,CN(c1cccc(NC(=O)c2ccccc2N(C)S(=O)(=O)c2ccccc2)c1)S(C)(=O)=O,-0.199
13,O=C1/C(=C/c2ccc(N3CCCC3)cc2)NC(=S)N1C1CC1,2.85
14,COc1ccccc1C(OC(=O)c1cccs1)C(=O)NCC1CCCO1 (configuration not stated),-0.383
15,COc1cccc(C2C(C(C)=O)=C(O)C(=O)N2CCc2c[nH]c3ccccc23)c1 (configuration not stated),-0.32
16,O=C(Nc1nnc(-c2ccccc2)o1)C1CCCCC1,0.0922
17,Cc1cccc(NC(=S)NCC(c2cccnc2)N(C)C)c1 (configuration not stated),0.286
18,CC(C)C[C@H](NC(=O)NCCc1ccc(Cl)cc1)C(=O)O,2.58
19,COC(=O)Cn1c(=NC(=O)c2ccc(OC)cc2)sc2cc(OC)ccc21,-0.189
20,CN(C)CCCNC(=O)c1ccc(-c2nc(-c3ccc(Cl)cc3)cs2)cc1,3.28 (active)
21,Cc1ccc2nc(NC(=O)Cc3cccs3)sc2c1,0.542
